From PubChem BioAssay (NCATS)
Records with an inconclusive call do not appear. Activity calls are given as the source filed them. Unless noted, calls come from the whole dose curve; as a rule, active = well fitted curve in the direction sought with a large enough effect; inconclusive = small, poorly fitted or top-dose-only effect, or another doubt; inactive = no such curve, though single readings can be large; an effect the other way counts as inactive or inconclusive.

Experiments:
[1] = qHTS Assay for Lipid Storage Modulators (AID 1519; calls by dose curve; for activity change, negative = inhibition: % is set by controls: 0 for no effect and ±100 for the full control effect); details: Drosophila S3 cells, BODIPY lipid droplet/cell ratio, laser cytometry, cells loaded with oleic acid
In short: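 Cells seeded at 5,000 per well were treated with compounds over a concentration series and loaded with oleic acid (400 uM, as added). Lipid droplet fluorescence (488 nm excitation, 500-530 nm channel) was read by laser-scanning cytometry and normalized to 20 uM Triacsin C.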

[2] = target: DNA repair nuclease/redox regulator APEX1 (Homo sapiens) (UniProt P27695); assay: qHTS Validation Assay for Inhibitors of the Human Apurinic/apyrimidinic Endonuclease 1 (APE1) (AID 1705;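 note: TAMRA fluorescence gain over two minutes as APE1 cuts a quenched THF abasic duplex; % is set by controls: 0 for no effect and ±100 for the full control effect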); details: purified APE1 endonuclease activity, fluorescence, titration; series mostly up to 57.1 µM
In short: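 Read-out: TAMRA fluorescence (525 nm ex, 598 nm em) from cleavage of a quenched THF abasic-site duplex, 50 nM final; activity taken as intensity change between third and first of three reads 60 s apart.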

[3] = Counterscreen for APE1 Inhibitors: Fluorescent Dye Displacement Validation Assay (AID 1707); details: fluorescent dye displacement from DNA; series mostly up to 57.1 µM;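 note: plate controls were ThO with dsDNA and no compound for no effect and ThO without dsDNA for full effect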
In short: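 Compounds are scored by their ability to displace Thiazole Orange (250 nM) from a 50 nM TAMRA-tagged duplex bearing a tetrahydrofuran abasic site. Buffer is 50 mM Tris-HCl pH7.5, 50mM NaCl, 2 mM MgCl2, 0.01% Tween-20.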

[4] = target: Endonuclease 4 (Escherichia coli (strain K12)) (UniProt P0A6C1); assay: Counterscreen for APE1 Inhibitors: qHTS Validation Assay for Inhibitors of Endonuclease IV (AID 1708); note: % is set by controls: 0 for no effect and ±100 for the full control effect; details: E. coli endonuclease IV, DNA cleavage fluorescence; series mostly up to 57.1 µM
In short: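 Concentration-response counterscreen run identically to the APE1 assay: 15 min room-temperature preincubation of 2 nM enzyme with compound, reaction started with 50 nM quenched abasic DNA, progress taken from kinetic fluorescence.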

[5] = qHTS for differential inhibitors of proliferation of Plasmodium falciparum line 7G8 (AID 1815); details: Plasmodium falciparum 7G8 proliferation inhibition; series mostly up to 28.7 µM;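 note: potency is the fitted concentration of half-maximal effect; parasite growth measured after three days of incubation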
[6] = qHTS for differential inhibitors of proliferation of Plasmodium falciparum line GB4 (AID 1816); details: Potency: Plasmodium falciparum GB4 proliferation inhibition; series mostly up to 28.7 µM;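 note: potency is the fitted concentration of half-maximal effect; parasite growth measured after 72 h incubation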
[7] = qHTS for differential inhibitors of proliferation of Plasmodium falciparum line 3D7 (AID 1876); note: potency is the fitted concentration of half-maximal effect; details: P. falciparum 3D7 proliferation inhibition; series mostly up to 28.7 µM
[8] = qHTS for differential inhibitors of proliferation of Plasmodium falciparum line Dd2 (AID 1882); details: Potency: Plasmodium falciparum Dd2 proliferation inhibition; series mostly up to 28.7 µM; note: potency is the fitted concentration of half-maximal effect; nearly all actives have a fitted effect of over 65% in size
In short: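 Dd2-infected erythrocytes (0.3% parasitemia, 2.5% hematocrit final) incubated with compound 72 h at 37 C, 5% CO2; lysed with saponin/Triton buffer containing SYBR Green I, incubated overnight in the dark, then read by fluorescence (485/535 nm). Normalized to 0.29 uM artemisinin and DMSO.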

[9] = qHTS for differential inhibitors of proliferation of Plasmodium falciparum line W2 (AID 1883); details: Potency: Plasmodium falciparum W2 proliferation inhibition; series mostly up to 28.7 µM;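 note: potency is the fitted concentration of half-maximal effect; parasites grown with compound for 72 h before lysis and staining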
[10] = target: ATP-dependent DNA helicase Q1 (Homo sapiens) (UniProt P46063); assay: qHTS Validation Assay for Inhibitors of RecQ-Like Dna Helicase 1 (RECQ1) (AID 2353); details: recombinant RECQ1 helicase DNA unwinding assay; series mostly up to 25.6 µM;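 note: plate controls were DMSO vehicle for no effect and enzyme-free control for full effect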
In short: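 50 nM RECQ1T1 preincubated 15 min with compound in Tris pH 8.0 buffer with MgCl2, DTT, Tween-20 and 2.5 ug/ml poly(dI-dC); started with 200 nM TAMRA/BHQ-2 forked duplex and 2 mM ATP. Unwinding read as fluorescence (525/598 nm), two reads 2 h apart.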

[11] = Quantitative high throughput screen for delayed death inhibitors of the malarial parasite plastid, 96 hour incubation (AID 488745); details: Plasmodium falciparum growth; series mostly up to 28.7 µM; note: % is set by controls: 0 for no effect and ±100 for the full control effect; nearly all actives have a fitted effect of over 70% in size
In short: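 Luciferase-expressing P. falciparum in erythrocytes (2% hematocrit, 0.1% parasitemia) incubated with compound for 96 h at 37 C, 5% CO2, in RPMI 1640 with 0.5% Albumax. Growth inhibition read as decreased luminescence.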

[12] = target: Thyrotropin receptor (Homo sapiens) (UniProt P16473); assay: qHTS Assay for Antagonists of the Thyroid Stimulating Hormone Receptor (AID 488980); details: TSHR-expressing cells, cAMP antagonist read-out; series mostly up to 57.5 µM; note: 0% is about no effect
In short: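 TSHR-HEK293 cells; 70 uM RO 20-1724 PDE inhibitor; compound + EC80 TSH (4 nM final); anti-cAMP cryptate antibody/cAMP-d2 in lysis buffer, 30 min RT; HTRF 665/620 nm read.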

[13] = target: Thyrotropin-releasing hormone receptor (Homo sapiens) (UniProt P34981); assay: qHTS for Small Molecule Agonists and Allosteric Enhancers of Human TRH Receptor: Validation Screen for Agonists (AID 493127;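 active = calcium activation more than 3 SD above the typical response in the agonist read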; note: 0% is about no effect); details: TRH receptor agonist cell assay; at 2 µM; stronger effect = higher value
In short: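 TRHR cells loaded with fluo-8 calcium dye; FDSS kinetic fluorescence (Ex 480/Em 530) read at 1 s/cycle after 23 nL compound addition. Agonist-mode calcium response recorded before the 10 nM TRH (EC20) addition.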

[14] = target: Galactokinase (Homo sapiens) (UniProt P51570); assay: qHTS Validation Assay for Inhibitors of Human Galactokinase (GALK) (AID 493189); details: purified human GALK enzyme activity, qHTS 7-point titration; series mostly up to 57.5 µM; note: 0% is about no effect
In short: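 Luminescence from leftover ATP (Kinase-Glo Plus, 10 min) served as read-out after a 1 h room-temperature reaction of 5 nM GALK, 100 uM galactose and 35 uM ATP at pH8.0.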

[15] = Validation screen for small molecules that induce DNA re-replication in SW480 colon adenocarcinoma cells (AID 504364); details: DNA re-replication phenotype (high-content imaging); series mostly up to 46.1 µM; note: 0% is about no effect
In short: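 SW480 cells (250/well) exposed 48 h at 37 C, 5% CO2, then Hoechst-stained 40 min. Nuclear DNA content imaged by fluorescence scanning (405 nm excitation, 500-530 nm emission); re-replication scored as increased nuclei with elevated intensity.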

[16] = target: Voltage-gated inwardly rectifying potassium channel KCNH2 (Homo sapiens) (UniProt Q12809); assay: qHTS Assay for Small Molecule Inhibitors of the Human hERG Channel Activity (AID 588834); details: U2OS BacMam hERG, FluxOR thallium flux fluorescence; series mostly up to 46.1 µM;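 note: potency is the fitted concentration of half-maximal effect; lower thallium flux fluorescence means stronger hERG block; nearly all actives have a fitted effect of over 50% in size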
In short: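 Concentration-response qHTS measuring drop in thallium-sensitive dye signal. U2OS cells carrying BacMam hERG; compound exposure ~10 min, then stimulation buffer and 2 min read at 1 sec intervals.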

[17] = P-glycoprotein substrates identified in KB-3-1 adenocarcinoma cell line, qHTS therapeutic library screen (AID 1346986); details: KB-3-1 parental cells viability, CellTiter-Glo, 72 h; series mostly up to 44.5 µM; note: % is set by controls: 0 for no effect and ±100 for the full control effect; nearly all actives have a fitted effect of over 60% in size
In short: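 Resistance attributable to P-gp was assessed by comparing AC50 in KB-8-5-11 with parental KB-3-1 and by tariquidar reversal. Cells were exposed 72 h and viability read by CellTiter-Glo.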

[18] = tested on: Zika virus NS2B-NS3 protease; assay: Primary screen GU AMC qHTS for Zika virus inhibitors (AID 1347154); details: Zika NS2B-NS3 unlinked protease, AMC fluorogenic substrate; series mostly up to 54.1 µM;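 note: 0% = no-inhibitor control and -100% = no-enzyme control; nearly all actives have a fitted effect of over 70% in size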
In short: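 Unlinked Zika NS2B hydrophilic domain/NS3 protease domain noncovalent complex (25 nM final) in 10 mM Tris-HCl pH 8.0, 0.01% Tween 20, with AMC peptide substrate. Fluorescence (ex 340, em 450 nm) change over 15 min, room temperature; percent inhibition fitted to 4-parameter Hill equation.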

[19] = qHTS to identify inhibitors of the type 1 interferon - major histocompatibility complex class I in skeletal muscle: primary screen against the NCATS Mechanism Interrogation Plate v5.0 (MIPE) Libary (AID 1347411); details: iHSKM cells + IFN-b, HiBiT-tagged MHC-I luminescence, 24 h; series mostly up to 45.8 µM;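 note: plate controls were vehicle for no effect and reference inhibitor for full effect; nearly all actives have a fitted effect of over 65% in size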
In short: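 Immortalized human myoblasts (C25cl48) with HiBit knocked into endogenous HLA-B*08:01 were stimulated with 4 ng/ml IFN-beta and given compounds in 11-point 1:3 titration from 46 uM. After 24 h at 37 C, lytic HiBiT luminescence was read.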

[20] = target: Cytochrome P450 2D6 (Homo sapiens) (UniProt P10635); assay: Cytochrome P450 family 2 subfamily D member 6 (CYP2D6) small molecule antagonists: luciferase biochemical (cell-free) qHTS assay (AID 1645840; active = well fitted curve in the direction sought with a large enough effect in the repeat runs; an effect the other way counts as inactive or inconclusive; note: potency is the fitted concentration of half-maximal effect; nearly all actives have a fitted effect of over 55% in size); details: P450-Glo CYP2D6 enzyme, luciferin luminescence, 1 h; series mostly up to 57.4 µM
In short: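 P450-Glo luminescent screen: recombinant CYP2D6 enzyme–proluciferin substrate mix preincubated with compound 10 min at room temperature, then NADPH regeneration added for 1 h at room temperature. Detection reagent added for 20 min; luciferin light read as relative luminescence units.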

[21] = Primary qHTS for inhibitors of nuclear receptor binding SET domain protein 2 (NSD2) in an isogenic RCH-ACV NSD2 p.E1099K mutant (9B) (AID 1645876); details: RCH-ACV NSD2 E1099K (9B) viability, CellTiter-Glo, 72 h; series mostly up to 44.9 µM; note: potency is the fitted concentration of half-maximal effect; nearly all actives have a fitted effect of over 70% in size
[22] = Primary qHTS for inhibitors of nuclear receptor binding SET domain protein 2 (NSD2) in an RCH-ACV wild type WT cells (2C) (AID 1645877); details: RCH-ACV (leukaemia line) NSD2 WT (2C) viability, CellTiter-Glo, 72 h; series mostly up to 44.9 µM; note: potency is the fitted concentration of half-maximal effect; nearly all actives have a fitted effect of over 70% in size
[23] = NCATS anti-infectives library activity on HEK293 viability as a counter-qHTS vs the C. elegans viability qHTS (AID 1745854); details: HEK293 viability counter-screen; series mostly up to 41.8 µM;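 note: HEK293 cells exposed to compounds for 24 hr before the viability read; % is set by controls: 0 for no effect and ±100 for the full control effect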
In short: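 HEK293 cells (1,500/well) exposed 24 hr at 37C to 1:5 titrations, up to 41.7 uM final; counter-screen to a C. elegans viability qHTS. Viability by CellTiter-Glo luminescence after 10 min at room temperature; digitonin as control.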

[24] = NCATS anti-infectives library activity on the primary C. elegans qHTS viability assay (AID 1745855; calls by dose curve); details: C. elegans worm area imaging, day 7; series mostly up to 41.8 µM
In short: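 Viability read-out is GFP fluorescence of PE254-GFP-FLuc C. elegans, measured by laser cytometry (488 nm) at day 0, 3 and 7. Ten L1 worms per well were incubated 7 days at 21 °C with compounds and bacterial capsules in S medium.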

[25] = target: Glutathione peroxidase 1 (Homo sapiens) (UniProt P07203); assay: Primary qHTS Assay for Inhibitors of Recombinant Selenoprotein Glutathione Peroxidase 1 (GPX1) (AID 1845191); details: recombinant GPX1, GR-coupled NADPH fluorescence, 15 min; series mostly up to 48.8 µM; note: % is set by controls: 0 for no effect and ±100 for the full control effect; nearly all actives have a fitted effect of over 65% in size
In short: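 Recombinant GPX1 (10 nM final) was preincubated with compound for 30 min at room temperature, then reacted with 1 mM GSH, 0.5 mM CHP, 0.5 mM NADPH and 100 nM glutathione reductase; NADPH fluorescence (340/450 nm) was read at 0 and 15 min.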

[26] = target: Phospholipid hydroperoxide glutathione peroxidase GPX4 (Homo sapiens) (UniProt P36969); assay: Primary qHTS Assay for Inhibitors of Recombinant Selenoprotein Glutathione Peroxidase 4 (GPX4) (AID 1845192); details: recombinant GPX4, GR-coupled NADPH fluorescence, 15 min; series mostly up to 50 µM; note: % is set by controls: 0 for no effect and ±100 for the full control effect; nearly all actives have a fitted effect of over 65% in size
In short: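 GR-coupled readout: 100 nM GR, 1 mM GSH, 0.5 mM NADPH; NADPH fluorescence (ex 340/em 450 nm) read at t=0 and after 15 min RT. GPX4 200 nM, preincubated 30 min with compound; substrate 0.5 mM CHP.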

[27] = qHTS drug screen for cell cycle checkpoint inhibitors in PARPi-resistant BRCA-mutant ovarian cancer cell lines. (AID 1963452; calls by dose curve); details: PEO1/OlaR viability, CellTiter-Glo luminescence, 96 h, stronger effect = lower value
In short: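 PEO1, PEO4 and PEO1/OlaR ovarian cancer cells, 600 per well, exposed 96 h at 37C to a dilution series. Viability read by CellTiter-Glo luminescence, normalized to DMSO and empty wells; activity summarized as Z-AUC.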

Sequence of Voltage-gated inwardly rectifying potassium channel KCNH2 (Homo sapiens) (Q12809 whole entry, looked up): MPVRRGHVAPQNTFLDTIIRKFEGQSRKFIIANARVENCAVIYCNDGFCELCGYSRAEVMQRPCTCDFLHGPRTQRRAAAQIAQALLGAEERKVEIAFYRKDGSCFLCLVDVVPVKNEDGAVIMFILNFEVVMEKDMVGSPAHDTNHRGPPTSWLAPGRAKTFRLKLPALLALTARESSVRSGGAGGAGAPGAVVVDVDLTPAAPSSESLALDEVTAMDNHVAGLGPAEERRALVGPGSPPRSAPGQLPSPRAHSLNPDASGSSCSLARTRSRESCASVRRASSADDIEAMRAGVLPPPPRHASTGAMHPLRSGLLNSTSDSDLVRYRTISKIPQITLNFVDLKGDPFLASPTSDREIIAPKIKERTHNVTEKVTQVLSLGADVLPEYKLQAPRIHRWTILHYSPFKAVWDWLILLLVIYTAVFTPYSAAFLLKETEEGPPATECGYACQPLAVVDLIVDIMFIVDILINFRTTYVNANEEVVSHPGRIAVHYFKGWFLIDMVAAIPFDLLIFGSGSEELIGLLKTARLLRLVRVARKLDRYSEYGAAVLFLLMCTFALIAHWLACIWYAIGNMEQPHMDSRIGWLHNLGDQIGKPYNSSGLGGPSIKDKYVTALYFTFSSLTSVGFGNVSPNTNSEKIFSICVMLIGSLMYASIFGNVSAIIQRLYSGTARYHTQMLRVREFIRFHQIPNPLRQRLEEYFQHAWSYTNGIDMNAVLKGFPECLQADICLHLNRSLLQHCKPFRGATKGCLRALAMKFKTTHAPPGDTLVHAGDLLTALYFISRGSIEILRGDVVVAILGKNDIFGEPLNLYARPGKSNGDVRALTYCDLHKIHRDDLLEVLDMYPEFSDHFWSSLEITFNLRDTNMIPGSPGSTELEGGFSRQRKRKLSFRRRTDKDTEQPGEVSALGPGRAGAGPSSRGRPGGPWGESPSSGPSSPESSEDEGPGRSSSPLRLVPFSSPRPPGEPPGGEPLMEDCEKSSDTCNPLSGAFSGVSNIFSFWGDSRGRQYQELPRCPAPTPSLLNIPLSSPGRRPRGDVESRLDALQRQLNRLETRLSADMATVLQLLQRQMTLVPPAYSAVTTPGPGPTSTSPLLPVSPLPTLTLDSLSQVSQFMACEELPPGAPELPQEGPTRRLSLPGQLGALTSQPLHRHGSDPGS
Sequence of Thyrotropin receptor (Homo sapiens) (P16473 whole entry, looked up): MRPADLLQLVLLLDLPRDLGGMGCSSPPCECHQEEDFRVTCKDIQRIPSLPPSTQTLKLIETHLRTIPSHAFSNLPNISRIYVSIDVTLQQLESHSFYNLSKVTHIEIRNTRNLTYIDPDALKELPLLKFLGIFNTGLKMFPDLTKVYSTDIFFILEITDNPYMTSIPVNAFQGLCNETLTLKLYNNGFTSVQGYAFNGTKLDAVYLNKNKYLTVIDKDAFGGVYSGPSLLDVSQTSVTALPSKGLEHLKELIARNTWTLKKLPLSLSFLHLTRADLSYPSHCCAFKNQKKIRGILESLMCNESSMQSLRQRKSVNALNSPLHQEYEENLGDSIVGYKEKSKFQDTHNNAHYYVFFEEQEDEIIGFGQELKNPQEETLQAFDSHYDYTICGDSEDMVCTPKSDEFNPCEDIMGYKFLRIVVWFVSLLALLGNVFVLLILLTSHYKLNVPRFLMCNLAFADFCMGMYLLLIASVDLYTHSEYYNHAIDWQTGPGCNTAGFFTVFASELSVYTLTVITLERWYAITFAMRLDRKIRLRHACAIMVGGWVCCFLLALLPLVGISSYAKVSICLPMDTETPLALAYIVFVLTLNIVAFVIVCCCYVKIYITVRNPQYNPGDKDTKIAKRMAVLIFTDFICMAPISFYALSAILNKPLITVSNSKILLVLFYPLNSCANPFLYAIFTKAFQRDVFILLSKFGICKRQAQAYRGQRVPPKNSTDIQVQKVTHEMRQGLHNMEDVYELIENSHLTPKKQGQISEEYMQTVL
Sequence of DNA repair nuclease/redox regulator APEX1 (Homo sapiens) (P27695 whole entry, looked up): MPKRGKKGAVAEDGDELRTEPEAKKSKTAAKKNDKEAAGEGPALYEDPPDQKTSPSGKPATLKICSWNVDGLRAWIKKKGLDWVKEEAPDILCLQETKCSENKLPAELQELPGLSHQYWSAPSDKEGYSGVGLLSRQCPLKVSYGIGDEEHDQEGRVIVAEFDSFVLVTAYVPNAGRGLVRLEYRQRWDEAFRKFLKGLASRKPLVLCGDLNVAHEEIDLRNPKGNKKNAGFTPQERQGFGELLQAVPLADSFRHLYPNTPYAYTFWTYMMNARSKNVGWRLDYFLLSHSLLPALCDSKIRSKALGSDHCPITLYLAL
Sequence of Glutathione peroxidase 1 (Homo sapiens) (P07203 whole entry, looked up): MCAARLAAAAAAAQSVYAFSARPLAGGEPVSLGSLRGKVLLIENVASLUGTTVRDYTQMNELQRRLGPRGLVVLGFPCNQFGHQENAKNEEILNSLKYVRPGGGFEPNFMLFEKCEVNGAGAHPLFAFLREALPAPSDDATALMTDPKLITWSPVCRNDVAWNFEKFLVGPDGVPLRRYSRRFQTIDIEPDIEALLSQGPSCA
Sequence of Phospholipid hydroperoxide glutathione peroxidase GPX4 (Homo sapiens) (P36969 whole entry, looked up): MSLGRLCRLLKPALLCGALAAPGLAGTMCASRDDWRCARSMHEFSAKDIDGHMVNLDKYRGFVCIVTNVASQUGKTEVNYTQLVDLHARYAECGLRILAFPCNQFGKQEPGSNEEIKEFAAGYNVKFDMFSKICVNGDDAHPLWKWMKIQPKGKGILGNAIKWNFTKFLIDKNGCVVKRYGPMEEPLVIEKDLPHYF
Sequence of Cytochrome P450 2D6 (Homo sapiens) (P10635 whole entry, looked up): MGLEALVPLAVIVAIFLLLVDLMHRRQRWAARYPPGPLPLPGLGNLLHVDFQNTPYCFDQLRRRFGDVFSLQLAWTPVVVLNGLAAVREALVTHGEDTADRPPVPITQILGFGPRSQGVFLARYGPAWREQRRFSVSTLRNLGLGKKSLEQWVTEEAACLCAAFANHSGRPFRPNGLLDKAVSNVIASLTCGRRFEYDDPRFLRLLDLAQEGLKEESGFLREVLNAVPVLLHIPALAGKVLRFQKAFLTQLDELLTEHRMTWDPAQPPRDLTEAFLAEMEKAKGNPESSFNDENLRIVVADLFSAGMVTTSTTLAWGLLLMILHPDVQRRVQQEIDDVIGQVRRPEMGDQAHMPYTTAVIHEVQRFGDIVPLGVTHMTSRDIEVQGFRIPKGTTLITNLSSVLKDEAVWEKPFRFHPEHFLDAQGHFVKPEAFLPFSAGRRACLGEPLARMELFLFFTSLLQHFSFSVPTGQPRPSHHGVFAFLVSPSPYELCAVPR
Sequence of Thyrotropin-releasing hormone receptor (Homo sapiens) (P34981 whole entry, looked up): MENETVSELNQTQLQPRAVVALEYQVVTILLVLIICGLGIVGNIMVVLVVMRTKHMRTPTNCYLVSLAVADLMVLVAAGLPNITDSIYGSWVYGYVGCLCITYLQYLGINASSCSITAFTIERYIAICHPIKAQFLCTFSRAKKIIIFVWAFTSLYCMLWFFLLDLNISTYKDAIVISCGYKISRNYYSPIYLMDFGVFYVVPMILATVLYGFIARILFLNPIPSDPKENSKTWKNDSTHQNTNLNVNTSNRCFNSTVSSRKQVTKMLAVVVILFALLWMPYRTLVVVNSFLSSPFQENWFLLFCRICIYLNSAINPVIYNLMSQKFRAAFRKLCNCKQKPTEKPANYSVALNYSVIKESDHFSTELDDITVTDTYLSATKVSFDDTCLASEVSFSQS
Sequence of Galactokinase (Homo sapiens) (P51570 whole entry, looked up): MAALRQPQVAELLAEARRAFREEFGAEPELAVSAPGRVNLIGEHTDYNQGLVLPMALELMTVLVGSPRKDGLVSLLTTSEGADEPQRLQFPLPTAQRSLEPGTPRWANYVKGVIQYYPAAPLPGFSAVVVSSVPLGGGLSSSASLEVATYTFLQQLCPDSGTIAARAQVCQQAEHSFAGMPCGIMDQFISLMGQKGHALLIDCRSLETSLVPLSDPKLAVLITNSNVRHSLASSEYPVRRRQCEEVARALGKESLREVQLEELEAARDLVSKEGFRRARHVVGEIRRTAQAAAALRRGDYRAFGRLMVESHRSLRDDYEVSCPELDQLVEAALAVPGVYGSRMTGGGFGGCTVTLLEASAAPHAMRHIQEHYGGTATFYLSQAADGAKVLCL
Sequence of ATP-dependent DNA helicase Q1 (Homo sapiens) (P46063 whole entry, looked up): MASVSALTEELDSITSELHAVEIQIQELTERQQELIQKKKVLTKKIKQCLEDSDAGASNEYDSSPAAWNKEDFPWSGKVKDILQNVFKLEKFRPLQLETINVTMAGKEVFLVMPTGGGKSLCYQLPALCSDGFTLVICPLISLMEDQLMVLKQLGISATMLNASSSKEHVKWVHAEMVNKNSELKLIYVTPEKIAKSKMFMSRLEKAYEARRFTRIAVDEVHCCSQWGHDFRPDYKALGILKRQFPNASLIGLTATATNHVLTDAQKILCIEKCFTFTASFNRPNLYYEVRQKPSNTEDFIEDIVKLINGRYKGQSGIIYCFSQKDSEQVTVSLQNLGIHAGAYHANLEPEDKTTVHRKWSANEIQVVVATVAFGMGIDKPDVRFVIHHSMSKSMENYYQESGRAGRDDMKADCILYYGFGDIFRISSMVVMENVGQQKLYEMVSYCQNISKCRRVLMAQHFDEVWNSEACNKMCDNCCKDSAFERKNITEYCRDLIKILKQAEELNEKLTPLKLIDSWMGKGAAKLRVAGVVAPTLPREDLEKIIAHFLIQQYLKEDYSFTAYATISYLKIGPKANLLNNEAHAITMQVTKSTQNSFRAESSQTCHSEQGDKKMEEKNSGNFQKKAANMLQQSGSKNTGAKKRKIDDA

O=S(=O)(NCCNC/C=C/c1ccc(Br)cc1)c1cccc2cnccc12
inactive: activity change, negative = inhibition ([1]; at 57.5 µM (top of the series)) -23.6% | Potency [2] | Potency [3] | Potency [4] | Potency [10] | Potency [11] | outcome [12] | activation [13] 5.62% | outcome [14] | outcome [15] | Potency [17] | Potency [18] | Potency [19] | outcome [23] | Potency [24] | Potency [25] | Potency [26] | Z-AUC [27] 0.684
-49.7%: max response ([1]; measured here: lipid channel max response)
-29.8%: max response ([1]; measured here: cell count channel max response)
active: Potency [5] 8.91 µM | Potency [6] 12.6 µM | Potency [7] 11.2 µM | Potency [8] 8.91 µM | Potency [9] 5.01 µM | Potency [16] 2.82 µM | Potency [20] 4.77 µM | Potency [21] 16.6 µM | Potency [22] 14.8 µM
1.26: Z-AUC ([27]; measured here: PEO1 parental Z-AUC)
0.757: Z-AUC ([27]; measured here: PEO4 Z-AUC)
